# Tests used:
# Test in all cases: PBM binding z-score (relative to random genomic background probes); higher = stronger binding; sequences stand for … in GC…GCGATTGACAGCGTAGAATGAAGG
# [1] = tested on: FXR:RXRa (NR concentration 270 nM, RXRa partner concentration 90 nM)
# How it was run: (§1)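 Binding buffer was PBS pH 7.4 with 2% milk, 0.02% Triton X-100, 1 mM DTT, 0.2 mg/mL BSA and 0.4 mg/ml salmon testes DNA. In it, ligand-free nuclear receptor dimers were incubated 1 h on custom Agilent 4×180K protein-binding microarrays carrying double-stranded probes. Antibodies against each partner (one per run) detected binding, and z-scores were calculated against random background probes after regression normalization of scanned fluorescence.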
# [2] = tested on: LXRa:RXRa (NR concentration 270 nM, RXRa partner concentration 90 nM)
# How it was run: as §1
# [3] = tested on: LXRa homodimer (NR concentration 270 nM)
# How it was run: as §1
# [4] = tested on: LXRb:RXRa (NR concentration 270 nM, RXRa partner concentration 90 nM)
# How it was run: as §1
# [5] = tested on: LXRb homodimer (NR concentration 270 nM)
# How it was run: as §1
# [6] = tested on: PPARa:RXRa (NR concentration 270 nM, RXRa partner concentration 90 nM)
# How it was run: as §1
# [7] = tested on: PPARg:RXRa (NR concentration 180 nM, RXRa partner concentration 90 nM)
# How it was run: as §1
# [8] = tested on: PPARg:RXRa 270nM:90nM, anti-RXR (NR concentration 270 nM, RXRa partner concentration 90 nM)
# How it was run: as §1
# [9] = tested on: PPARg:RXRa 30nM:10nM, anti-RXR (NR concentration 30 nM, RXRa partner concentration 10 nM)
# How it was run: as §1
# [10] = tested on: PPARg:RXRa 90nM:30nM, anti-RXR (NR concentration 90 nM, RXRa partner concentration 30 nM)
# How it was run: as §1
# [11] = tested on: PPARg:RXRa DBDmut IVT, anti-RXR (DBD mutation: RXRa K156A/R161A, NR concentration 270 nM, RXRa partner concentration 90 nM)
# How it was run: as §1
# [12] = tested on: PPARg:RXRa IVT, anti-PPARg (NR concentration 270 nM, RXRa partner concentration 90 nM)
# How it was run: as §1
# [13] = tested on: PPARg DBDmut:RXRa IVT, anti-PPARg (DBD mutation: PPARg1 K132A/R137A, NR concentration 270 nM, RXRa partner concentration 90 nM)
# How it was run: as §1
# [14] = tested on: PPARg DBDmut IVT, anti-PPARg (DBD mutation: PPARg1 K132A/R137A, NR concentration 270 nM)
# How it was run: as §1
# [15] = tested on: PPARg homodimer (NR concentration 180 nM)
# How it was run: as §1
# [16] = tested on: PXR:RXRa (NR concentration 270 nM, RXRa partner concentration 90 nM)
# How it was run: as §1
# [17] = tested on: PXR homodimer (NR concentration 270 nM)
# How it was run: as §1
# [18] = tested on: RARa:RXR (NR concentration 270 nM, RXRa partner concentration 90 nM)
# How it was run: as §1
# [19] = tested on: RARa homodimer (NR concentration 270 nM)
# How it was run: as §1
# [20] = tested on: RARb:RXRa (NR concentration 270 nM, RXRa partner concentration 90 nM)
# How it was run: as §1
Sequence,PBM binding z-score [1],PBM binding z-score [2],PBM binding z-score [3],PBM binding z-score [4],PBM binding z-score [5],PBM binding z-score [6],PBM binding z-score [7],PBM binding z-score [8],PBM binding z-score [9],PBM binding z-score [10],PBM binding z-score [11],PBM binding z-score [12],PBM binding z-score [13],PBM binding z-score [14],PBM binding z-score [15],PBM binding z-score [16],PBM binding z-score [17],PBM binding z-score [18],PBM binding z-score [19],PBM binding z-score [20]
CGAACTAGGTCATCCAGGACAGTCAATACATTGA,4.68,3.11,0.817,2.43,0.306,5.03,7.74,6.5,3.94,6.22,8.57,8.35,3.88,2.33,1.98,2.25,1.6,2.83,0.712,3.95
ATCCCTAGGTAAAGTTCAGTGAAAGATCGATAGA,0.939,1.71,1.52,1.19,0.53,1.8,2.37,3.48,1.57,3.25,0.383,1.01,0.372,0.771,1.6,1.63,2.29,0.943,1.49,2.39
GGAACGTGGGCAAAGTTGATAGCATCTGTCGACG,-0.58,-0.566,-0.508,-0.667,-0.939,0.742,1.45,3.26,0.952,2.7,-0.0354,0.169,-0.243,-0.6,0.0888,-0.428,-0.473,-0.469,-0.252,0.113
GCGACTGGGGCAAAGGAGGTTACCATAAGGTTGG,1.77,1.09,-0.0421,0.882,-0.261,2.06,3.15,3.93,1.89,3.87,4.69,3.76,-0.0461,-0.579,1.05,1.54,-0.167,1.41,-0.0952,1.26
CAAACTAGCTCACGAAAGGTCAAAGTCGAATGAC,4.81,5.42,5.5,5.58,2.21,5.38,2.42,4.26,1.46,3.03,0.734,2.28,0.536,0.187,3.91,5.52,1.75,6.04,2.13,4.4
CTAACGAGGGCATGAGTTGATAGCAAATGCCGAT,0.543,0.409,-0.604,0.119,-0.182,1.54,1.71,2.02,0.704,1.51,3.84,2.56,0.128,0.129,0.262,0.639,0.123,0.588,0.359,2.01
AGTCAAAGTTCATCTAGGGAACGTAAGATATGCT,6.67,5.95,4.72,3.68,1.64,4.69,6.38,6.34,3.44,5.6,0.178,2.78,1.05,1.04,1.73,4.88,4.28,3.41,1.1,4.92
CGAACTAGGTCATCCAGGACATTGAATACATTGA,4.43,2.87,1.02,2.52,0.159,5.11,7.97,6.57,4.02,5.68,8.08,8.47,4.18,1.44,2.2,2.71,3.75,2.82,1.01,3.92
CCTGCTAGGTCAGGGTCAGCTAATCTACAGTATG,3.6,2.42,-0.231,2.55,-0.944,3.92,2.82,3,0.682,1.83,3.18,3.55,-0.395,-0.875,0.967,2.73,-0.26,3.48,0.175,4.42
TCTATTAGTTAAAGGGCAACCGACGAGTCCGTTT,0.559,1.45,0.826,1.12,0.427,1.87,1.12,3.36,3.9,3.45,2.36,0.552,0.374,1.04,1.7,1.32,0.941,1.18,1.13,2.47
CGTCAAAGTTCAAGGTATCGTAACAGAAAGCAGC,5.48,5.39,2.28,3.16,1.03,4.38,3.83,4.59,1.75,3.38,0.378,1.35,-0.37,0.459,2.03,3.81,1.91,3.09,1.17,4.93
TCTTGTAGATCAAGCAGCTTAAGAAAGCCTGAGT,-0.352,-0.169,-0.373,-0.0264,-0.791,0.29,-0.61,1.03,2.17,1.5,1.1,0.213,-0.268,-0.032,0.0501,-0.0224,-0.129,-0.209,-0.515,-0.253
ATATGTAGGTTACATCTGGGTCATTCAGGCTATG,1.65,3.57,1.05,2.18,0.621,4.01,5.41,4.89,2.26,3.88,7.49,7.53,2.55,1.93,1.95,2.11,1.05,2.38,0.399,2.18
CCGGCTAGGTCATGGTCAGCTAATCTACAGTATG,3.61,2.64,0.191,1.89,0.207,3.42,1.86,2.4,0.212,1.38,3.44,2.65,-0.0629,-0.269,2.5,1.4,-0.16,2.53,0.954,3.91
CCTACTGGGCCAAAAACGTCATTGATGCCGATAA,-0.178,-0.282,-0.294,-0.357,-0.478,0.119,0.525,1.02,-0.141,0.509,2.89,2.22,-0.472,-0.737,0.2,-0.35,-0.449,-0.17,-0.624,-0.163
ACTAGCAGGCCCAGTTTGGGTCACTCAAACAAAG,-0.0555,-0.448,-0.417,0.4,-0.861,0.93,-0.337,0.0503,-0.523,-0.144,-0.917,0.48,-1.4,-0.708,-0.457,0.133,-0.753,0.833,-0.613,0.828
ATCTGTAGGTTAAGGGTCATTCAGGTTGGTTCGC,5.22,5.26,3.63,4.56,1.72,5.72,9.93,9.03,9.65,10.6,3.99,5.75,1.73,1.69,3.99,5.59,3.35,6.53,2.88,3.77
TCATATAGGTAATACAGGAGAAAGTCGGCATCTA,0.853,1.01,0.161,0.676,0.172,1.07,1.23,2.37,3.96,2.81,4.09,2.1,1.79,0.92,0.788,0.627,0.0379,0.706,1.13,0.369
GCTAGTTGGTCAGTAAAAGGTCACGCACCGGTCG,4.11,4.91,4.69,4.3,0.681,4.73,3.18,5.04,2.52,4.78,1.6,2.94,1.14,0.145,5.9,5.48,1.28,6.73,4.45,4.47
CCTCACGGGTCAAGGTTATAGCACGGGTGGTACG,5.02,3.42,0.0967,2.74,-0.33,4.38,3.05,3.67,0.731,2.35,0.0332,1.85,0.133,0.0961,2.07,3.03,0.458,3.73,0.228,4.17
CCTCGGAGGCCAGAAGGTCAGAGCTGTCCGCTTT,1.46,1.39,-0.337,0.993,-0.99,1.97,-0.665,1.19,-0.826,0.521,-0.00859,-0.274,-1.71,-1.89,0.843,1.32,-0.625,2.12,-0.274,2.98
TCATATTGGTAAACAGGTGAAAGTCCGTAAGTTA,1.17,0.929,0.49,1.15,0.247,1.66,0.821,2.67,4.04,3.3,2.2,1.5,0.411,1.32,1.25,1.03,0.511,1.35,1.38,0.73
TAGCCTAGGTCATACGGGCCAGTATAGTGTCGGC,4.14,3.21,0.859,1.8,-0.00996,3.5,2.18,2.57,0.318,1.54,1.67,2.89,-0.195,-0.639,0.811,1.66,-0.13,2.4,0.0154,3.56
ATACCAAGGTGATCGTGAGGTCGTTGAAACTAAC,2.15,1.49,0.854,1.6,0.171,2.03,0.268,0.273,-0.226,0.172,0.647,1.34,0.138,0.0797,1.05,3.33,1.61,2.57,0.829,1.7
TCTGTTAGTTGAAGGGCAACCGACGAGTCCGTTT,0.758,0.866,0.374,0.639,0.983,0.837,-0.0567,1.91,3.09,2.14,1.61,1.1,0.429,0.734,1.19,0.704,1.02,0.521,0.738,1.65
CAAACTAGGTCACCGGAAGGACAAAGTCCGCATG,4.67,3.57,0.547,2.71,0.36,5.63,9.49,7.51,6.09,7.18,8.34,9.2,4.33,1.54,2.4,2.89,0.127,4.17,0.734,4.69
TCTGCTAGGTCGACGATGGTCAGCTAATCTGCTA,-0.0207,0.0577,-1.03,-0.332,-1.02,0.202,-0.26,0.642,1.2,0.698,1.12,0.905,-0.448,-0.108,-1.39,-0.185,-1.16,0.0229,-1.42,1.16
TAGCCTAGGTCAGGGGCCAGTATACCACGCGAAC,1.76,1.34,-0.415,1.88,-0.376,2.61,2.83,2.96,0.91,2.43,0.374,2.32,0.429,0.131,0.542,0.506,-0.579,1.42,-0.0424,3.22

# Source: the supplement of paper PMC6555819
